Molecular target: AMP-activated protein kinase, AMPK (Homo sapiens) (UniProt P54646+O43741+P54619+Q9UGJ0+Q9Y478+Q13131+Q9UGI9)
Assay: AMP-dependent Kinase enzyme assay. An in vitro enzyme assay that detects ADP turnover that is directly proportional to AMPK activity. This uses naive AMPK that is activated during the assay with MK-8722
Type: functional
Set-up: scale not given: direction of the effect not stated beside the values
Settings: 30 µM

SMILES	Percent Effect [%]
Cc1ccc(CN(C(=O)NCC2CCCO2)C2CC2)o1 (centres undefined)	-2.62
Cc1nc(CNCc2cccc(OC34CCCN(CC3)C4)c2)n[nH]1 (centres undefined)	-7.43
CC(C)N(CC(N)=O)C(=O)CCC(=O)c1ccc(F)cc1F	-2.63
CCOCC1(CNCc2cc(O)c3cc(C)ccc3n2)CC1	-2.54
Cn1nccc1CN1CCOC(c2ccc(-c3cncnc3)cn2)C1 (centres undefined)	9.64
CCn1c(C2CCN(C(=O)c3ccc4sc(C)nc4c3)CC2)n[nH]c1=O	-0.0637
CCCc1ccc(CN2CCC3(CCC(=O)N(CCCOC)C3)CC2)o1	4.14
Cc1cccn2cc(CNS(=O)(=O)N3CCOCC3)nc12	4.51
CC(C)c1ccc(S(=O)(=O)NC2CCN(CC(F)(F)F)C2)cc1 (centres undefined)	8.13
Cc1cc(N(C)C)nc(N2CCn3c(nnc3C(C)C)C2)n1	8.26
CCC[C@@H]1CN(Cc2cc(C#N)n(C)c2C)C[C@H]1NS(C)(=O)=O	-87.1
Cc1nc2c(c(=O)[nH]1)CN(C(=O)CCC1CCCN(C)C1)C2 (centres undefined)	12
O=C1CN(C(=O)c2cc3ccc(Br)cc3[nH]2)CCN1	91
Cc1csc(NC(=O)NCCCN2CCC(C(N)=O)CC2)n1	1.03
CN(C)S(=O)(=O)N1CCC(C(O)c2ccc(Cl)cc2)CC1 (centres undefined)	4.77
CCC(=O)N1CCC(c2ncc(C(=O)Nc3ccccc3)c(C)n2)C1 (centres undefined)	8.33
CN(C)c1cccc(C(=O)N2CCn3c(nnc3C3CC3)C2)c1	-2.33
CCc1nnc2n1CCN(C(=O)C(C)Oc1ccc(C#N)cc1)C2 (centres undefined)	10.6
Cc1cccc(C(=O)N2CC(=O)N(c3ccccc3Cl)CC2C)n1 (centres undefined)	20.1

Source: ChEMBL document CHEMBL3988442, “University of Dundee, Small-Polar-MMV Screening Library” (2021)
